# Laboratory results reported in PubChem BioAssay (NCI).
# This is part of a sample that, as a whole, favours compounds with a hit. Of some 79,000 tested, about 15% had one in any assay. Activity calls are given as the source filed them. Cut-off read from the data, not from the text of the source: active = growth inhibition above about 70%; inactive = the rest.
# Assay: NCI Yeast Anticancer Drug Screen. Data for the cln2 rad14 strain (AID 165);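 note: 0% = growth equal to vehicle treated cultures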
# Conditions: S. cerevisiae cln2 rad14 strain, at 50.0 µM (retest, dose inferred, filed as 5.0), stronger effect = higher value
# How it was run: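 Compounds are applied to the cln2 rad14 yeast strain, and growth is then compared with that of vehicle-treated cultures to give inhibition.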
row,SMILES,growth inhibition
1,NC(=O)NC(=O)N/N=C/c1ccc([N+](=O)[O-])o1,12% (inactive)
2,O=[N+]([O-])/C=C\c1csc2ccccc12,99% (active)
3,O=[N+]([O-])c1ccc2c(c1)CCc1ccccc1-2,33% (inactive)
4,CC1=C(C)CC2C(=O)C(C(O)CC(C)C)=CC(=O)C2C1 (stereo not given),86% (active)
5,CCC(=O)OC1CCC(C2CCCCC2)CC1 (stereo not given),7% (inactive)
6,Cc1cc(C2C(O)C(c3cc(C)on3)C2(C)O)no1 (stereo not given),-7% (inactive)
7,CC(C)C(Sc1nc(-c2ccccc2)c(-c2ccccc2)[nH]1)C(=O)NN (stereo not given),98% (active)
8,C/C(=N\NC(=O)N/N=C(\C)c1ccccn1)c1ccccn1,1% (inactive)
9,COC(=O)CCCCCCCCCCC(=O)O,-4% (inactive)
10,CCCCCCCCCCCCNC(=O)C[n+]1cccc(C(N)=O)c1,67% (inactive)
11,Nc1ccccc1N=Cc1ccccc1O,55% (inactive)
12,N#Cc1c(-c2ccc(Cl)cc2)c2c(n(C3OC(CO)C(O)C(O)C3O)c1=S)CCCC2 (stereo not given),86% (active)
13,CC(C)(C)CC(C)(C)N[P+](NC(C)(C)CC(C)(C)C)(NC(C)(C)CC(C)(C)C)NC(C)(C)CC(C)(C)C,99% (active)
14,CC(=O)OC1C(OC(C)=O)C2C(C)CC3OC(=O)C(C)C3CC2(C)C1OC(C)=O (stereo not given),46% (inactive)
15,NNC(=O)c1ccc(N)cc1O,-11% (inactive)
16,Nc1ccc2c(c1)C(=O)c1ccccc1-2,7% (inactive)
17,Cc1cn(C(C#N)=C(C#N)C#N)c2ccccc12,26% (inactive)
18,FC(F)(F)COP1(OCC(F)(F)F)=NP(OCC(F)(F)F)(OCC(F)(F)F)=NP(c2ccccc2)(c2ccccc2)=N1,-6% (inactive)
19,O=c1oc(-c2ccccc2Br)ns1,99% (active)
20,CC(=O)N1C(C(=O)NNc2ccccc2)CSC1c1ccccc1 (stereo not given),82% (active)

row,SMILES,growth inhibition
1,O=[N+]([O-])/C=C/c1cc2c(ccc3ccccc32)[nH]1,92% (active)
2,CN(C)CCCC1(c2ccccc2)SC(C)(C)c2ccc(Cl)cc21 (stereo not given),0% (inactive)
3,O=c1[nH]c2ccccc2c2oc3ccccc3c12,32% (inactive)
4,O=C(c1ccccc1)c1cn(/N=C\c2ccccc2)c(=O)nc1-c1ccccc1,95% (active)
5,Cc1ccc(S(=O)(=O)OCCc2ccc(Cl)cc2)cc1,-20% (inactive)
6,COC(=O)CC1(O)c2cc(OC)c3cccc(OC)c3c2CCC1(C)C(=O)OC (stereo not given),97% (active)
7,CC(C)CC(NC(=O)SCc1ccccc1)C(=O)O (stereo not given),8% (inactive)
8,COc1ccc(/C=C/c2ccnc3ccccc23)cc1,96% (active)
9,N#CC1=C(N)OC(/C=C/c2ccccc2)=C(C#N)C1c1ccccc1 (stereo not given),86% (active)
10,COc1ccc(C(=O)C(CN2CCOCC2)CN2CCOCC2)cc1,-11% (inactive)
11,N/N=C(/N)SCCCCCCCCCCS/C(N)=N/N,-28% (inactive)
12,OC(CBr)C[n+]1cccc2cc(Cl)ccc21 (stereo not given),-6% (inactive)
13,O=C(O)C1C(C(=O)Nc2ccc3c(c2)Cc2ccccc2-3)C2(Cl)C(Cl)=C(Cl)C1(Cl)C2(Cl)Cl (stereo not given),99% (active)
14,CSc1nc(COC(=O)NC(C)C)c(COC(=O)NC(C)C)n1-c1ccccc1,4% (inactive)
15,CC(C)C[NH-].CC(C)C[NH-].[Cl][Pt+2]([Cl])([Cl])[Cl],99% (active)
16,c1ccc(N=c2sc3ccccc3sc2=Nc2ccccc2)cc1,69% (inactive)
17,[Cl-].[La+3].[O-]/N=C(\c1ccccc1)c1ccccn1.[O-]/N=C(\c1ccccc1)c1ccccn1.[O-]/N=C(\c1ccccc1)c1ccccn1,34% (inactive)
18,Clc1ccc(SSN2CCCCC2)cc1,17% (inactive)
19,CCC(O)C(O)(c1ccccc1)c1nc2ccccc2s1 (stereo not given),9% (inactive)
20,ONC(=Nc1cccc2ccccc12)C(=Nc1cccc2ccccc12)NO,73% (active)

# Same assay, conditions: S. cerevisiae cln2 rad14 strain, at 50.0 µM, stronger effect = higher value
row,SMILES,growth inhibition
1,NC(=O)NC(=O)N/N=C/c1ccc([N+](=O)[O-])o1,38% (inactive)
2,O=[N+]([O-])/C=C\c1csc2ccccc12,99.3% (active)
3,O=[N+]([O-])c1ccc2c(c1)CCc1ccccc1-2,9.4% (inactive)
4,CC1=C(C)CC2C(=O)C(C(O)CC(C)C)=CC(=O)C2C1 (stereo not given),95.5% (active)
5,CCC(=O)OC1CCC(C2CCCCC2)CC1 (stereo not given),-21.2% (inactive)
6,Cc1cc(C2C(O)C(c3cc(C)on3)C2(C)O)no1 (stereo not given),-24.1% (inactive)
7,CC(C)C(Sc1nc(-c2ccccc2)c(-c2ccccc2)[nH]1)C(=O)NN (stereo not given),90% (active)
8,C/C(=N\NC(=O)N/N=C(\C)c1ccccn1)c1ccccn1,2.95% (inactive)
9,COC(=O)CCCCCCCCCCC(=O)O,-4.75% (inactive)
10,CCCCCCCCCCCCNC(=O)C[n+]1cccc(C(N)=O)c1,36.4% (inactive)
11,Nc1ccccc1N=Cc1ccccc1O,22.8% (inactive)
12,N#Cc1c(-c2ccc(Cl)cc2)c2c(n(C3OC(CO)C(O)C(O)C3O)c1=S)CCCC2 (stereo not given),31.2% (inactive)
13,CC(C)(C)CC(C)(C)N[P+](NC(C)(C)CC(C)(C)C)(NC(C)(C)CC(C)(C)C)NC(C)(C)CC(C)(C)C,90.7% (active)
14,CC(=O)OC1C(OC(C)=O)C2C(C)CC3OC(=O)C(C)C3CC2(C)C1OC(C)=O (stereo not given),32.4% (inactive)
15,NNC(=O)c1ccc(N)cc1O,75.1% (active)
16,Nc1ccc2c(c1)C(=O)c1ccccc1-2,11.6% (inactive)
17,Cc1cn(C(C#N)=C(C#N)C#N)c2ccccc12,-37.4% (inactive)
18,FC(F)(F)COP1(OCC(F)(F)F)=NP(OCC(F)(F)F)(OCC(F)(F)F)=NP(c2ccccc2)(c2ccccc2)=N1,2.45% (inactive)
19,O=c1oc(-c2ccccc2Br)ns1,89.8% (active)
20,CC(=O)N1C(C(=O)NNc2ccccc2)CSC1c1ccccc1 (stereo not given),65% (inactive)

row,SMILES,growth inhibition
1,O=[N+]([O-])/C=C/c1cc2c(ccc3ccccc32)[nH]1,93.3% (active)
2,CN(C)CCCC1(c2ccccc2)SC(C)(C)c2ccc(Cl)cc21 (stereo not given),-9.75% (inactive)
3,O=c1[nH]c2ccccc2c2oc3ccccc3c12,25.4% (inactive)
4,O=C(c1ccccc1)c1cn(/N=C\c2ccccc2)c(=O)nc1-c1ccccc1,87.4% (active)
5,Cc1ccc(S(=O)(=O)OCCc2ccc(Cl)cc2)cc1,-16.5% (inactive)
6,COC(=O)CC1(O)c2cc(OC)c3cccc(OC)c3c2CCC1(C)C(=O)OC (stereo not given),96% (active)
7,CC(C)CC(NC(=O)SCc1ccccc1)C(=O)O (stereo not given),15.4% (inactive)
8,COc1ccc(/C=C/c2ccnc3ccccc23)cc1,89% (active)
9,N#CC1=C(N)OC(/C=C/c2ccccc2)=C(C#N)C1c1ccccc1 (stereo not given),101% (active)
10,COc1ccc(C(=O)C(CN2CCOCC2)CN2CCOCC2)cc1,92.3% (active)
11,N/N=C(/N)SCCCCCCCCCCS/C(N)=N/N,51.9% (inactive)
12,OC(CBr)C[n+]1cccc2cc(Cl)ccc21 (stereo not given),39.8% (inactive)
13,O=C(O)C1C(C(=O)Nc2ccc3c(c2)Cc2ccccc2-3)C2(Cl)C(Cl)=C(Cl)C1(Cl)C2(Cl)Cl (stereo not given),98.3% (active)
14,CSc1nc(COC(=O)NC(C)C)c(COC(=O)NC(C)C)n1-c1ccccc1,53.1% (inactive)
15,CC(C)C[NH-].CC(C)C[NH-].[Cl][Pt+2]([Cl])([Cl])[Cl],83.5% (active)
16,c1ccc(N=c2sc3ccccc3sc2=Nc2ccccc2)cc1,59.5% (inactive)
17,[Cl-].[La+3].[O-]/N=C(\c1ccccc1)c1ccccn1.[O-]/N=C(\c1ccccc1)c1ccccn1.[O-]/N=C(\c1ccccc1)c1ccccn1,43.5% (inactive)
18,Clc1ccc(SSN2CCCCC2)cc1,7.1% (inactive)
19,CCC(O)C(O)(c1ccccc1)c1nc2ccccc2s1 (stereo not given),2.2% (inactive)
20,ONC(=Nc1cccc2ccccc12)C(=Nc1cccc2ccccc12)NO,-41.9% (inactive)
